# Test results as given in PubChem BioAssay (NCATS).
# Values joined by “and” are separate entries in the source; they are usually repeats but may differ in a detail not shown here. Identical values can stand only once. Unmarked numbers belong to inactive results. Records with an inconclusive call do not appear. Active and inactive are the calls of the source. Unless noted, the rule behind the calls is not given here.
# System: not listed separately
# Assay: qHTS assay for cell viability of the p53RE-bla HCT-116 cell line (AID 743292; active = well fitted cell-killing curve with a large enough effect; note: % is set by controls: 0 for no effect and ±100 for the full control effect; nearly all actives have a fitted effect of over 55% in size)
# Conditions: p53RE-bla HCT-116 viability, ATP luminescence, 16 h; series mostly up to 95 µM; activity change, negative = cytotoxicity: at the top concentration
# Method in brief: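 Compound-exposed HCT-116 (p53RE-bla) cells, 4,000 per well, were kept 16 h at 37 C following a 5 h preincubation. Cell number was estimated from total ATP by CellTiter-Glo luminescence read after 30 min at room temperature.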
SMILES,"activity change, negative = cytotoxicity [%]",Potency
CC(C#N)CCC#N (configuration not stated),-3.68,
Nc1cccc(Cl)c1,-2.49,
CCC/C=N/O,-3.33,
COc1c(C(C)(C)C)cc([N+](=O)[O-])c(C)c1[N+](=O)[O-],-0.349,
O=S(=O)(Cl)c1ccccc1,,inactive
C=CCOCC1CO1 (configuration not stated),1.18,
c1ccoc1,3.63,
Clc1ccccc1,3.31,
CCOC(=O)C1OC1(C)c1ccccc1 (configuration not stated),2.74,
ClC(Cl)C(Cl)Cl,-1.94,
C=CCCl,0.411,
Oc1c(Cl)cccc1Cl,-12.5,
C=CCO,-0.572,
OCCCCO,-2.94,
BrCCc1ccccc1,-1.57,
Cc1ccccc1[N+](=O)[O-],2.59,
CCCCOC(=O)c1ccccc1N,2.71,
Clc1cc(Cl)c(Cl)c(Cl)c1,-0.974,
Cc1ccc(N)c(C)c1,-3.39,
C1CC2OC2CC1C1CO1 (configuration not stated),,inactive
CN(C)C(=O)Cl,-0.333,
Cc1ccc(N=C=O)cc1N=C=O,,inactive
C=CC(=O)OC,-7.99,
CCN(CC)N=O,1.97,
OCC(Cl)CCl (configuration not stated),-1.16,
CC(C)CON=O,3.25,
CC[N+](=O)[O-],-1.36,
CC(C)(Cl)[N+](=O)[O-],-0.294,
C[N+](=O)[O-],-5.86,
ClCC(Br)CBr (configuration not stated),-3.15,

# Biological target: Nuclear receptor subfamily 1 group I member 2 (Rattus norvegicus) (UniProt Q9R1A7)
# Assay: qHTS assay for small molecule activators of the rat pregnane X receptor (rPXR) signaling pathway (AID 651751); note: 0% is about no effect
# Conditions: rPXR reporter cells, luciferase (One-Glo), 24 h
# Chain of Nuclear receptor subfamily 1 group I member 2 (Rattus norvegicus) (Q9R1A7 whole entry, looked up): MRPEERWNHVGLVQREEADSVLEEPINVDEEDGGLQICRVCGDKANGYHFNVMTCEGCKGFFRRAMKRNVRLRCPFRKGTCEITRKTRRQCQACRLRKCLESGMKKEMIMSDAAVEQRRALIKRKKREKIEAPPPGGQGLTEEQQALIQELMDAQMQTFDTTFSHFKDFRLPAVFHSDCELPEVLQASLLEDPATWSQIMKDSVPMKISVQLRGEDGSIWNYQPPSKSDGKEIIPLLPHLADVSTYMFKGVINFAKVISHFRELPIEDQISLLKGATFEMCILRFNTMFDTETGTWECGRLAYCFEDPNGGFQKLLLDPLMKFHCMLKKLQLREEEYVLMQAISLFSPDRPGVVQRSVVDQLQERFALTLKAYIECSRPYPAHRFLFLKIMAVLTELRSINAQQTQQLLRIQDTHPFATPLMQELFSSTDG
row,SMILES,max response
1,CC(C#N)CCC#N (configuration not stated),3.89%
2,Nc1cc(Cl)ccc1Cl,4.7%
3,Nc1cccc(Cl)c1,1.89%
4,ClCc1ccccc1,-2.08%
5,CCC/C=N/O,-0.891%
6,COc1c(C(C)(C)C)cc([N+](=O)[O-])c(C)c1[N+](=O)[O-],5.88%
7,O=S(=O)(Cl)c1ccccc1,-0.19% and -2.18%
8,C=CCOCC1CO1 (configuration not stated),-1.61%
9,c1ccoc1,3.47%
10,Clc1ccccc1,-2.96%
11,ClC(Cl)(Cl)C(Cl)(Cl)Cl,6.05%
12,CCOC(=O)C1OC1(C)c1ccccc1 (configuration not stated),-3.02%
13,C/C=C/CC#N,-0.823%
14,ClC(Cl)C(Cl)Cl,3.27%
15,C=CCCl,0.623%
16,Oc1c(Cl)cccc1Cl,5.06%
17,Brc1cccc(-c2ccccc2)c1,2.39%
18,C=CCO,-2.14%
19,Nn1cnnc1,2.65%

row,SMILES,max response
1,BrCCc1ccccc1,-6.29%
2,Cc1ccccc1[N+](=O)[O-],-2.44%
3,CCCCOC(=O)c1ccccc1N,-1.8%
4,Clc1cc(Cl)c(Cl)c(Cl)c1,-2.54%
5,Cc1ccc(N)c(C)c1,-0.287%
6,C1CC2OC2CC1C1CO1 (configuration not stated),-1.19% and -4.43%
7,CN(C)C(=O)Cl,-2.26%
8,CC(=O)NNc1ccccc1,-6.67%
9,Cc1ccc(N=C=O)cc1N=C=O,5.64% and 2.33%
10,O=C(Cl)OCc1ccccc1,4.69%
11,C=CC(=O)OC,0.297%
12,CCN(CC)N=O,3.34%
13,OCC(Cl)CCl (configuration not stated),2.56%
14,CC(C)CON=O,4.86%
15,CC[N+](=O)[O-],-6.68%
16,CC(C)(Cl)[N+](=O)[O-],2.49%
17,CC(C)OC(=O)Cc1ccccc1,1.04%
18,ClCC(Br)CBr (configuration not stated),0.571%
